Screening results deposited in PubChem BioAssay by Broad Institute.
DENV2 CPE rescue: protects cells from dengue virus 2 cytopathic effect. DENV2-infected cells, cytopathic effect rescue, plate reader. 1.7% of 350,000 active. CPE inhibition, % at 9.99 µM; in the data active means CPE inhibition above about 20%, passing the limit was not always enough; tested in BHK-21 cells;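 further: 0% = median of neutral control wells and 100% = median of positive control wells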
PGC1a acetyl inh: modulators of PGC1a acetylation. 0.17% of 350,000 active. inhibition, % at 15.6 µM. U2OS PGC1a acetylation, AlphaScreen anti-acetyl-lysine; with virally co-expressed GCN5 acetyltransferase;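 active means every replicate shows inhibition of at least 40%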;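 further: 0% = neutral control wells and 100% = positive control wells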
CaV13 FRET inh: Disruptors of the CACNA1D IQ motif to Ca2+-dependent inactivation inhibitor domain association, primary screening, Förster resonance energy transfer in intact living …. 0.098% of 340,000 active. HEK cells, CFP/YFP FRET ICDI-IQ, plate reader, 10 min; percent FRET-ratio fall versus neutral wells. AID 743397. inhibition, % at 12.3 µM;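 active means mean replicate inhibition of at least 30% and at least 1% of replicates passing that level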;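 further: 0% = median of the neutral control wells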
GSIS activator: GLuc luminescence reporter in INS-1E cells, primary screen for activators of glucose-dependent secretion of insulin. activation, % at 16.6 µM. INS-1E GLuc reporter insulin secretion, 2-3 h. 0.61% of 370,000 active;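 active means lowest replicate activation of at least 40%, so every replicate reaches that level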;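 further: 0% = median of neutral control wells and 100% = median of IBMX positive control wells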
ERAP1 HTS inh: ERAP1 (human) enzyme inhibition; Q9NZ08; recombinant ERAP1, Leu-AMC fluorescence, 60 min; inhibition, % at 10.7 µM; 0.15% of 340,000 active; AID 652197;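 active means mean replicate inhibition of at least 30%, or all replicates individually reaching that 30% level; inactive means mean below 30% and not every replicate reaching it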;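 further: 0% = neutral control wells and 100% = L-leucinethiol positive control wells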
Ecoli rRNA inh: selective bacterial rRNA inhibition in E. coli; E. coli WT GFP vs humanized-ribosome RFP mutants, fluorescence, 24 h; stronger effect = lower value; DMSO median 0, no signal -100; GFP signal change (wild-type ribosome), % (concentration not given with the values); 1.6% of 350,000 active; AID 720706;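 active means significant combined selectivity score with lowered wild-type GFP, culture density cut under 30%, mutant RFP and density less affected; inactive means any of these conditions unmet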
Numbers without * were called inactive; ? = inconclusive; . = no result shown; ! = a repeat was not active. Compounds with a hit are over-represented: about 3.2% of the library has one in this group of screens.

SMILES	DENV2 CPE rescue	PGC1a acetyl inh	CaV13 FRET inh	GSIS activator	ERAP1 HTS inh	Ecoli rRNA inh
O=C(Cc1coc2cc(O)ccc12)N1CCN(S(=O)(=O)c2ccc(Br)cc2)CC1	2	4	-2	16	2	-20*
CC(=O)Nc1ccc(S(=O)(=O)Nc2ccc3c(c2)n(C)c(=O)n3C)c(C)c1	1	-4	-8	98*	-5	9
CNC[C@@H]1Oc2ccc(NS(=O)(=O)c3ccc(Cl)cc3)cc2C(=O)N([C@H](C)CO)C[C@@H]1C	39*!	2	-4	-1	2	-2
CCC/C(=C1/c2ccccc2C(=O)N1c1ccccc1)c1c(C)noc1C	-4	.	-5	15	1	-25*
Cc1ccc2[nH]c(C)c(CCNC(=O)c3cc4cc([N+](=O)[O-])ccc4oc3=O)c2c1	.	-7	-18	-30	.	.
O=C(NCC1CCCCC1)[C@H]1[C@H](CO)[C@H]2Cn3c(ccc(-c4ccccc4F)c3=O)[C@@H]1N2	-8	-8	.	39	2	-1
COc1ccc(S(=O)(=O)Nc2ccc3c(c2)C(=O)N([C@@H](C)CO)C[C@@H](C)[C@H](CN(C)C(=O)c2ccccc2)OCCCC[C@H](C)O3)cc1	-2	.	.	-16	0	-1
COc1ccc(-c2ccc([C@H]3[C@H]4CN(CC5CCOCC5)CCCCN4[C@H]3CO)cc2)cc1	0	0	.	-2	0	3
O=C(OCc1cnc(Cl)s1)c1cccs1	0	94*	-6	-3	-2	4
C[C@H](CO)N1C[C@H](C)[C@H](CN(C)C(=O)CN(C)C)Oc2ncc(C#Cc3ccncc3)cc2C1=O	-1	-3	.	1	-2	8
COCC(=O)N1C[C@@H](C)[C@H](OC)CN(C)C(=O)c2cc(NC(=O)c3cnccn3)ccc2OC[C@@H]1C	-7	1	.	12	-1	-1
Cc1ccc(S(=O)(=O)NCCNc2ccc([N+](=O)[O-])cc2)cc1	-1	.	.	-20	1	-27*
CCOc1ccc(NC(=O)/C(C#N)=C/c2cn(CC(=O)O)c3ccccc23)cc1	-2	0	-5	.	5	-26*
CCOC(=O)CNC(=S)N(Cc1cccs1)C1CCCCC1	21*	.	-5	-15	3	0
COc1cc(C(=O)O/N=C2/C=C(C)C(=O)C=C2C)cc(OC)c1OC	3	.	-1	7	5	7
COc1ccc(S(=O)(=O)N(C)C[C@H]2Oc3ccc(NS(=O)(=O)c4cccs4)cc3CC(=O)N([C@@H](C)CO)C[C@@H]2C)cc1	26*	1	.	-6	0	-5
CCCNC(=O)C[C@H]1C[C@H]2c3cc(NS(C)(=O)=O)ccc3O[C@H]2[C@@H](CO)O1	4	1	.	13	1	1
C[C@@H](NC(=O)C[C@@H]1C=C[C@H](NC(=O)C2CCC2)[C@@H](CO)O1)c1ccccc1	24*	6	.	2	1	1
CCC(=O)N1CCC2(CC1)CN(C(=O)CN1CCOCC1)[C@H](CO)c1[nH]c3cc(OC)ccc3c12	40*	.	.	14	-2	4
CCOc1ccc(NC(=O)N(CCC(C)C)C2CCN(C(C)=O)CC2)cc1	.	3	-4	0	.	.
C=CCNC(=S)N/N=C/c1ccc(-c2ccc(Cl)cc2Cl)o1	-8	-1	-2	56	0	0
C[C@@H]1CN([C@H](C)CO)C(=O)Cc2cc(NC(=O)NC3CCCCC3)ccc2O[C@@H]1CN(C)Cc1ccc(C(=O)Nc2ccccc2N)cc1	28*	0	.	11	0	-9
COc1ccc2c3c(n(C)c2c1)[C@@H](CO)N(C(=O)C1CCCC1)CC31CCN(C(=O)c2ccncc2)CC1	19	.	.	-6	0	-1
COc1cccc(S(=O)(=O)N2CCCCN3[C@H](CO)[C@H](c4ccc(-c5cccnc5)cc4)[C@H]3C2)c1	-9	2	.	-2	0	-4
Cc1cccn2c(=O)nc(SCC(=O)N3CCCCC3)nc12	?	.	-16	43*	-1	7
SMILES	DENV2 CPE rescue	PGC1a acetyl inh	CaV13 FRET inh	GSIS activator	ERAP1 HTS inh	Ecoli rRNA inh
C[C@@H](NC(=O)C[C@@H]1C[C@@H]2c3cc(NC(=O)Nc4ccccc4F)ccc3O[C@@H]2[C@@H](CO)O1)c1ccccc1	?	4	.	105*	0	-2
COc1ccc(S(=O)(=O)N(C)C[C@H]2Oc3ccc(NC(=O)C4CC4)cc3CC(=O)N([C@@H](C)CO)C[C@H]2C)cc1	-1	2	.	-6	1	0
S=C(NC1CC1)N1CCCc2ccccc21	54*	.	.	4	-6	4
CCCn1c(=N)c(S(=O)(=O)c2ccccc2)cc2c(=O)n3ccccc3nc21	-1	.	129*	9	-399	-2
C[C@H](CO)N1C[C@H](C)[C@@H](CN(C)S(=O)(=O)c2ccccc2)Oc2c(NC(=O)Nc3cccc4ccccc34)cccc2C1=O	168*	-16	.	-11	1	1
C[C@@H]1CN([C@@H](C)CO)C(=O)c2cc(C#CCN(C)C)cnc2O[C@@H]1CN(C)C(=O)Cc1ccccc1	.	4	.	6	0	4
COc1ccc(NC(=O)Nc2ccc3c(c2)C(=O)N([C@@H](C)CO)C[C@@H](C)[C@@H](CN(C)Cc2ccc4c(c2)OCO4)OCCCC[C@@H](C)O3)cc1	34*	7	.	-20	2	3
COc1ccc(S(=O)(=O)Nc2cccc3c2O[C@H](CN(C)Cc2ccc(Cl)c(Cl)c2)[C@@H](C)CN([C@@H](C)CO)C3=O)cc1	.	-31	.	-30	.	-1
Cc1ccc(Nc2nc(NCC3CCCO3)nc(N)c2[N+](=O)[O-])cc1 (stereo not drawn)	.	.	-3	81*	.	.
Clc1cc(Br)ccc1OCCOCCN1CCOCC1	.	1	.	.	.	.
COc1cccc(CNC(=O)N[C@@H](CC(C)C)C(=O)O)c1	.	-11	-6	50*	.	.
COC(=O)c1cc2oc3ccccc3c2n1Cc1ccccn1	.	.	.	33	1	-44*
O=C(CN1CCN(S(=O)(=O)c2ccccc2F)CC1)NC1CCCC1	22*	10	-3	-8	2	4
O=C(C[C@H]1CC[C@H]2[C@@H](COC[C@H](O)CN2C(=O)c2cccnc2)O1)NCc1ccc(-c2ccccc2)cc1	22*	6	.	1	1	1
Cc1ccc(SCCN2CCC(NC(=O)OCc3ccccc3)CCC2=O)cc1 (stereo not drawn)	32*	-12	8	-31	0	-18
COCC(=O)Nc1ccc2c(c1)[C@@H]1C[C@@H](CC(=O)O)O[C@H](CO)[C@@H]1O2	4	-5	.	4	1	-1
OC(CSc1nc(-c2ccccc2)c(-c2ccccc2)o1)CC(O)c1ccccc1 (stereo not drawn)	30*	5	.	.	1	.
COCC(=O)Nc1ccc2c(c1)[C@@H]1C[C@@H](CC(=O)N(C)C)O[C@@H](CO)[C@@H]1O2	0	-2	.	6	-2	2
O=C(Nc1ccc(Cl)cc1)N[C@@H]1CC[C@@H](CCn2cc(-c3ccccc3F)nn2)O[C@@H]1CO	0	1	.	-17	-1	-2
